In the library only some 19% were active in any assay of this set; here they are far more common.
KB-V1 cytotox: qHTS assay for MDR1-selective chemotherapeutics: Primary screen using the drug-selected MDR subline cells KB-V1 | KB-V1 MDR cells viability, CellTiter-Glo, 72 h | Potency, µM (highest dose often 46.1 µM), actives largely listed as cytotoxic | 3.4% of 400,000 active | AID 1347076, 2019; also: nearly all actives have a fitted effect of over 60% in size
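Cells of the MDR subline KB-V1 are plated, dosed with compound at multiple concentrations, and incubated 72 h at 37 degrees C; CellTiter-Glo is then added and luminescence read after 10 min.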
TDP1 cell noCPT: qHTS for Inhibitors of human tyrosyl-DNA phosphodiesterase 1 (TDP1): qHTS in cells in absence of CPT | AID 686978, 2013 | Potency, µM (top dose mostly 46.2 µM), actives largely listed as inhibitors | DT40 Tdp1-/- hTDP1 cells, no CPT, ATP luminescence, 48 h | 15% of 420,000 active; also: nearly all actives have a fitted effect of over 55% in size
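Readout: luminescence from CellTiter-Glo after 30 min in the dark at RT. Cells: DT40 Tdp1-/- with stable hTDP1, 400/well. Exposure: compounds alone, ≥48 hr, 37 °C.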
HT1080NT lethal: qHTS for induction of synthetic lethality in tumor cells producing 2HG: qHTS for the HT-1080-NT fibrosarcoma cell line. 1.6% of 360,000 active. Potency, µM (series often up to 46.1 µM), hits mostly cytotoxic. HT-1080-NT fibrosarcoma viability, CellTiter-Glo ATP luminescence, 48 h;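 also: NT is the 2HG producing partner of a matched IDH1 knockdown line; nearly all actives have a fitted effect of over 55% in size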
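Toxicity toward the 2HG-producing NT line was scored as %Activity, normalised to DMSO and no-cell wells, from CellTiter-Glo luminescence after 48 hours' treatment.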
KB-3-1 tox: qHTS assay for MDR1-selective chemotherapeutics: Primary screen using the parental adenocarcinoma cell KB-3-1; KB-3-1 viability, CellTiter-Glo ATP luminescence, 72 h; Potency, µM (series often up to 46.1 µM), usual class: cytotoxic; 1.4% of 400,000 active; AID 1347075, 2019; also: nearly all actives have a fitted effect of over 60% in size
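Using CellTiter-Glo luminescence, growth of non-resistant KB-3-1 adenocarcinoma cells is assessed 72 h after pin-tool compound addition at 37 °C. Normalized responses across the concentration series yield fitted curves.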
TDP1 cell CPT: qHTS for Inhibitors of human tyrosyl-DNA phosphodiesterase 1 (TDP1): qHTS in cells in presence of CPT; Potency, µM (doses to about 46.2 µM), usual class: inhibitors; 12% of 420,000 active; chicken DT40 Tdp1-/-;hTDP1 cells + 20 nM CPT, ATP luminescence, 48 h; AID 686979, 2013; also: nearly all actives have a fitted effect of over 55% in size
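Cell growth measured by CellTiter-Glo luminescence after a minimum 48 h, 37 C compound exposure with 20 nM CPT in Tdp1-knockout DT40 cells stably expressing hTDP1, seeded 400/well; qHTS titration format.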
HT1080 IDH1KD tx: qHTS for induction of synthetic lethality in tumor cells producing 2HG: qHTS for the HT-1080-IDH1KD cell line. HT-1080 IDH1 knockdown viability, ATP luminescence, 48 h. Potency, µM (titrated, usually from 46.1 µM), usual class: cytotoxic. 2% of 360,000 active. AID 686971, 2013
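In this qHTS, HT-1080 cells depleted of IDH1 are exposed for 48 h at 37 °C to compound titrations. Toxicity is scored from CellTiter-Glo luminescence, with DMSO as full viability and medium alone as none.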
Numbers stand for hits; 0 = inactive; ? = inconclusive; - = no result given; [ ] = remark or other dose. Calls follow the shape of the dose curve; as a rule, active = well fitted curve in the direction sought with a large enough effect; inconclusive = small, poorly fitted or top-dose-only effect, or another doubt; inactive = no such curve, though single readings can be large; an effect the other way counts as inactive or inconclusive.

SMILES | KB-V1 cytotox | TDP1 cell noCPT | HT1080NT lethal | KB-3-1 tox | TDP1 cell CPT | HT1080 IDH1KD tx
COc1cc(C(=O)NNC(=S)NC(=O)/C=C/c2ccccc2)cc(OC)c1OC | ? | ? | ? | ? | 16µM | ?
CCCCCCN1C[C@H](n2cc(C3CC3)nn2)[C@@H](O)C[C@@H]1c1ccc(C)cc1 | 0 | 12µM | ? | 0 | 21µM | ?
CCOc1cccc(CNC(=O)c2ccc(N3CCCC3)c(NC(=O)NCc3ccc(F)cc3)c2)c1 | 0 | 0 | - | 0 | 0 | -
O=C(NCC(c1cccnc1)N1CCc2ccccc21)C(=O)Nc1ccccc1F (stereo not given) | 0 | ? | - | 0 | 7.31µM | -
Cc1ccc(S(=O)(=O)N2CCN(CCOc3cccc(C)c3)CC2)cc1 | 0 | 7.3µM | 0 | 0 | 0 | 0
CC(C(=O)Nc1ccc(S(=O)(=O)N2CCCC2)cc1)N1CCCC(C(N)=O)C1 (stereo not given) | 0 | 0 | 0 | 0 | 0 | 0
CC1(c2ccccc2)CC(C)(C)N(C(=O)CSc2nnc(N)s2)c2ccccc21 (stereo not given) | 16µM | ? | 0 | 0 | ? | 0
Cc1cc(C)c2c(CC(=O)N(Cc3ccc(Cl)cc3)Cc3ccco3)coc2c1 | - | 8.2µM | - | - | ? | -
CCOC(=O)c1cc(-c2ccccc2)n(CCC(=O)N2CCN(c3ccccc3OC)CC2)c1C | ? | 8.2µM | 0 | 0 | 12µM | 0
CC(=O)c1ccc(-c2ccc(C(=O)Nc3nc(-c4ccccn4)cs3)o2)cc1 | ? | 3.7µM | ? | ? | 2.9µM | 10µM
CC1=C(C(=O)Nc2ccccn2)C(c2cccnc2)n2nnnc2N1 (stereo not given) | 0 | 0 | 0 | 0 | 0 | 0
O=C(CNc1ccccc1Cl)Nc1cc(S(=O)(=O)N2CCOCC2)ccc1Cl | 0 | ? | 0 | 0 | 0 | 0
CCc1nc(-n2[nH]c(=O)c3ccccc3c2=O)c2c3c(sc2n1)CCCC3 | 0 | 0 | 0 | ? | 0 | 0
CC(=O)Nc1nnc(CSCc2ccccc2F)s1 | 0 | 0 | 0 | 0 | 0 | 0
O=C(NCc1ccccc1Cl)C1CCCN(c2ncnc3c2nc2n3CCCCC2)C1 (stereo not given) | 0 | ? | 0 | 0 | ? | 0
C(#Cc1ccccc1)C[N+]1(CC#Cc2cccc3ccccc23)CCOCC1 | 0 | 4.6µM | ? | ? | 6.5µM | ?
Cc1cccc(C(=O)NC2CC3CCCC(C2)N3Cc2ccccc2)c1 (stereo not given) | 0 | 0 | 0 | 0 | 0 | 0
CCOC(=O)c1sc(NC(=O)Nc2ccccc2Cl)cc1C | 20.6µM | 14.6µM | 0 | ? | 23.1µM | 0
OCCCNc1ncnc2[nH]ncc12 | 0 | 0 | 0 | 0 | 0 | 0
COc1ccc(/C=C2/SC(=S)N(CCCC(=O)Nc3ccccc3C(=O)O)C2=O)cc1 | 0 | 0 | 0 | 0 | 0 | 0
Cc1sc2c(c1C)c(=O)n(-c1cccc(C(F)(F)F)c1)c(=O)n2Cc1ccc(F)cc1 | 0 | ? | - | 0 | ? | -
Clc1ccc(CSc2nc3ccncc3[nH]2)cc1 | 0 | ? | 0 | ? | ? | ?
Cc1ccc(S(=O)(=O)Nc2ccccc2NS(=O)(=O)c2ccc(C)cc2)cc1 | 21µM | 0 | 0 | ? | 0 | 0
O=C(c1cnn(-c2nccc(-c3ccco3)n2)c1C1CC1)N1CCCCC1c1cccnc1 (stereo not given) | - | 0 | - | - | 0[9.04 µM] | -
O=C(Nc1cccnc1)c1cc(-c2ccco2)on1 | 0 | ? | 0[9.24 µM] | 0 | 9.2µM | 0
SMILES | KB-V1 cytotox | TDP1 cell noCPT | HT1080NT lethal | KB-3-1 tox | TDP1 cell CPT | HT1080 IDH1KD tx
Cc1ccc(C)c(N(C)C(=O)CCS(=O)(=O)c2cccc3nonc23)c1 | 0 | 0 | 0 | 0 | 0 | 0
CCc1ccc(CN2CCN(S(=O)(=O)Cc3ccccc3)CC2)cc1 | 10.3µM | ? | 0 | 0 | ? | 0
CCCc1cc(C(=O)Nc2cccnc2)no1 | ? | 0 | 0 | 0 | 9.2µM | 0
Cc1ccc(CCNC(=O)c2ccc3c(c2)N(Cc2ccccc2)C(=O)c2ccccc2S3=O)cc1 (stereo not given) | 0 | 14.6µM | - | 0 | 16.4µM | -
COc1c(C)cc(Br)cc1C(=O)Nc1cccc(-c2nc3ncccc3o2)c1 | ? | 21µM | 0 | ? | 21µM | 0
CCCNC(=O)c1cc(C2CCCN(C(=O)c3cc(F)ccc3C)C2)on1 (stereo not given) | 0 | 0 | 0 | 0 | ? | 0
COc1ccc(OC)c(NC(=O)c2csc(Cl)c2OC)c1 | 0 | 0 | 0 | 0 | ? | 0
COc1ccccc1NC(=O)CN1C(=O)CC(c2ccc(C)c(C)c2)=Nc2ccccc21 | 16µM | 23µM | - | 0 | 23µM | -
CCN(CC(=O)Nc1ccccc1C(F)(F)F)C(=O)CSCC(=O)Nc1cc(C)on1 | 0 | 0 | 0 | 0 | 0 | 0
O=C(c1ccc(Cl)cc1Cl)N1CCC(C(=O)N2CCOCC2)CC1 | 0 | 0 | 0 | 0 | 0 | 0
Cc1c(Cl)cccc1NC(=S)N=Nc1c(O)n(CN2CCOCC2)c2ccccc12 | 0 | 1.46µM | 0 | ? | 5.8µM | ?
COc1ccc(NC(=O)CN(C)C(=O)c2ccccc2Sc2ncnc3sc(C)c(C)c23)cc1 | 0 | 23µM | 0 | 0 | ? | 0
Cc1nn(Cc2ccccc2)c(=O)c2nn(-c3ccc(Cl)cc3)c(C)c12 | 8.2µM | 20.6µM | 0 | 0 | ? | 0
COc1ccc(NC(=O)C(CC(C)C)NC(=O)C2CCC(C)CC2)c(OC)c1 (stereo not given) | 0 | ? | 0 | 0 | 15µM | 0
Brc1ccc(CSc2ccc3nnc(-c4cccnc4)n3n2)cc1 | 9.2µM | 20.6µM | ? | 0 | ? | ?
O=C1c2cc(F)ccc2-n2c1nc1ccccc1c2=O | 5.2µM | 0.37µM | ? | 6.5µM | 0.21µM | ?
COc1ccc(CNC(=O)c2nn(-c3ccccc3C)nc2CO)cc1 | - | ? | - | - | 0 | -
COc1ccc(S(=O)(=O)N2CCN(CCOc3ccc(Br)cc3)CC2)cc1OC | 0 | 15µM | 0 | ? | ? | ?
O=C(Cn1cnc2c(NCc3ccccc3)ncnc21)NCc1ccc2[nH]ccc2c1 | 0 | 0 | 0 | 0 | 0 | 0
COc1ccccc1N1CCN(Cc2nc(-c3ccc(F)cc3)oc2C)CC1 | 0 | 18µM | 0 | 0 | ? | 0
